HCT116 bCat-KO: beta-catenin-lacking colon tumor cell growth suppression; HCT116 beta-catenin knockout viability, CellTiter-Glo, 60 h; active compounds read low; viability, % at 10 µM; hit rate 1.5% among 140,000; AID 818;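 active means viability at or under a set limit, the compound median less 4 SD, cut at about 6% in these data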
Autophagy HCS: alters autophagy in cells | MEF GFP-LC3 puncta imaging; test concentration mostly 10 µM | calls only at 10 µM (by protocol) | hit rate 0.98% among 190,000;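 active means percentage of spot-positive cells more than 3 SD above its plate mean, without a fluorescence outlier flag or 80% toxicity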
INS promoter inh: TRM-6 insulin promoter activity inhibition. TRM-6 cells (human fetal islet line), insulin promoter-eGFP reporter, imaging; reporter expression induced with tamoxifen. inhibition, % at 2 µM. hit rate 0.9% among 130,000. AID 1273;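 active means inhibition above the mean plus 3 SD, with well images judged a real hit on visual review, cut at about 60% in these data, passing the limit was not always enough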
L major viab: inhibitors of Leishmania major promastigote growth | Leishmania major promastigotes, resazurin fluorescence viability | inhibition, % at 10 µM | hit rate 9% among 200,000; in the data active means inhibition above about 50%;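 further: promastigotes grown with compound for 44 hours at 28 °C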
Ins promoter up: MIN6 insulin promoter up-regulation | z-score at 5 µM | MIN6 insulin promoter-GFP reporter, high-content imaging; active compounds read high | hit rate 0.3% among 190,000;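 active means z-score above 3 at 5 µM with at least 500 cells counted in the well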
HCT116 PTEN-null: PTEN-deleted cell growth suppression | AID 827 | hit rate 1.2% among 140,000 | viability, % at 10 µM | HCT116 PTEN-null viability, CellTiter-Glo, 60 h; active compounds read low;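 active means viability at or below a set limit, 4 SD under the median of all tested compounds, cut at about 3.7% in these data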;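 further: PTEN knockout HCT116 line with beta catenin targeted HCT116 as companion control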
Hits are given with their value; . = inactive; ? = inconclusive; / = no result shown; + = active, no number. Rows were chosen to be rich in hits. Some 9.6% of all compounds tested hit in one or more screens of this group.

SMILES	HCT116 bCat-KO	Autophagy HCS	INS promoter inh	L major viab	Ins promoter up	HCT116 PTEN-null
Cc1cc(=O)[nH]c2c1c(C)nn2-c1ccccc1	.	.	60.9	.	.	.
C(=C\c1ccccc1)/C=N/Nc1nc2ccccc2s1	.	.	/	.	.	.
CC(=O)Nc1ccc(NS(=O)(=O)c2ccc3[nH]c(=O)[nH]c3c2)cc1	/	.	.	.	.	/
Cc1ccc(-c2cc(C(F)(F)F)n3ncc(C(=O)NCc4ccco4)c3n2)cc1	.	.	.	.	.	.
CCOc1ccc(C(=O)NC(=S)NCc2cccnc2)cc1[N+](=O)[O-]	.	.	.	.	.	.
N#C/C(=N\Nc1ccc(Cl)c(Cl)c1)C(=O)C1CC1	/	/	/	/	.	/
COc1ccccc1CC(=O)Nc1ccc2nc(C)sc2c1	.	.	/	61	.	.
O=S1(=O)C=C(Sc2nnc(-c3ccccc3)o2)c2ccccc21	1.2	.	.	.	.	0.9
O=C(CNS(=O)(=O)c1ccc(C(=O)N2CCOCC2)cc1)N1CCOCC1	.	.	/	.	.	.
Cc1cccc(NC(=S)NN(Cc2ccccc2)c2ccccc2)c1C	.	.	/	56	/	.
COc1ccccc1N1C(C)=CC(=C(C#N)c2nc3ccccc3s2)C=C1C	.	.	/	52	.	.
O=C(c1cc(-c2ccncc2)nc2ccc(Cl)cc12)N1CCN(Cc2ccc3c(c2)OCO3)CC1	/	.	/	81.3	.	/
CSc1ncc(Cl)c(C(=O)Nc2cccc3ccccc23)n1	.	.	/	.	.	.
COc1ccc(S(=O)(=O)Nc2ccccc2C(=O)OC2CCCN(C)C2)cc1OC (centres undefined)	.	.	/	100	.	.
Cc1cs/c(=N\N=C\c2cccc([N+](=O)[O-])c2)n1Cc1ccco1	.	.	/	.	.	.
NNc1nc(-c2ccccc2)cs1	/	.	.	90.3	.	/
Cc1ccc(C)c(NS(=O)(=O)c2cc(C(=O)NCCSC3CCCCC3)ccc2C)c1	.	.	/	97	.	.
CN1/C(=C\C(=O)C(F)F)C(C)(C)c2ccccc21	.	.	.	.	.	.
CCn1c(SCC(=O)Nc2ccc(C)cc2)nnc1-c1ccccn1	/	/	/	/	.	/
Cc1cccc(NC(=O)C2(c3ccccc3)CC2(Cl)Cl)c1 (centres undefined)	.	.	/	.	.	.
Cc1ccc(OCCOc2cccc3ccc(C)nc23)c([N+](=O)[O-])c1	/	.	/	.	.	/
CCN(Cc1ccccc1)C1CCN(Cc2ccc(SC)cc2)CC1	/	.	/	84.9	/	/
O=c1[nH]c2ccccc2n1Cc1ccccc1	.	.	/	.	.	.
Cc1ccc2nc(NC(=O)C3CCN(S(=O)(=O)c4cc([N+](=O)[O-])ccc4Cl)CC3)sc2c1	.	.	.	99	?	.
O=C(O)c1cccc(NC(=S)N/N=C/c2ccccn2)c1	/	.	/	.	.	/
SMILES	HCT116 bCat-KO	Autophagy HCS	INS promoter inh	L major viab	Ins promoter up	HCT116 PTEN-null
CSCCC(C(=O)Nc1ccc2c(c1)OCO2)N1C(=O)c2ccccc2C1=O (centres undefined)	.	.	.	.	.	.
O=C(N/N=C/c1ccccn1)c1cc([N+](=O)[O-])cc([N+](=O)[O-])c1	/	.	.	88.8	.	/
CC(C)N1C(=O)/C(=C\c2nc3ccccc3c(=O)n2-c2ccccc2)c2ccccc21	.	.	.	99	.	3.1
COc1ccc(C(=O)C2CCCN(Cc3ccc4nonc4c3)C2)cc1OC (centres undefined)	/	.	/	89	.	/
COc1cccc(Nc2cc(C)nc3ccccc23)c1	.	.	.	88	/	.
O=C(NNc1cccc(Cl)c1)c1cccnc1Cl	.	.	.	88.2	.	.
CN1CCN(c2ccc(C(=O)c3ccc(Br)cc3)cc2[N+](=O)[O-])CC1	/	.	/	98	.	/
O=C(Nc1ccc(O)c2c(=O)cc(-c3ccccc3Cl)oc12)c1ccc(F)cc1	/	/	/	/	.	/
COc1cc(C2c3c(-c4ccccc4O)n[nH]c3C(=O)N2Cc2ccco2)cc(OC)c1OC (centres undefined)	/	/	/	/	.	/
O=C(O)c1ccc(COc2cccc(CO)c2)cc1	.	.	.	.	.	.
O=C(Cn1c(=O)oc2cc(S(=O)(=O)N3CCCC3)ccc21)N1CCN(c2ccccn2)CC1	.	.	/	100.2	/	.
NC(=O)N/N=C/CCc1ccccc1	/	/	/	/	.	/
COc1ccc2[nH]c3nc(SCc4nnc(-c5ccccc5)o4)nnc3c2c1	.	.	/	.	.	.
CCS(=O)(=O)N1CCN(Cc2ccc([N+](=O)[O-])cc2)CC1	.	.	/	.	.	.
COc1ccc(Br)cc1C(=O)Nc1ccc(NC(=O)c2ccco2)cc1	.	.	.	.	.	.
COc1ccc2[nH]c(=O)c(CN(C(=O)c3ccccn3)c3ccccc3)cc2c1	.	.	.	100	/	.
COc1ccc(NCc2nc3ccccc3n2CCOc2ccc(C)cc2)cc1	.	.	.	91	.	.
O=c1[nH]c(-c2ccc3c(c2)OCO3)nc2c1sc(=S)n2-c1ccccc1	/	.	/	51	.	/
O=C(N/N=C/c1ccc[nH]1)c1sc2ccccc2c1Cl	.	.	/	98.8	.	.
COc1ccc(-c2n(Cc3ccccc3)c3ccccc3[n+]2Cc2ccccc2)cc1	/	.	.	100	.	/
CCCCNc1ccc(C(=O)O)cc1	/	/	/	/	.	/
COCCNC(=S)NC1CC2CCCC(C1)N2Cc1cccs1 (centres undefined)	.	.	.	.	/	.
C=C(Br)Cn1c(CC(C)C)nc2ccccc21	.	.	.	.	.	.
COc1ccc2c3c(c(=O)oc2c1OCC(=O)O)CCCC3	.	.	.	61	.	.
Cc1ccc(C(=O)O/N=C/c2ccc3c(c2)OCO3)cc1	.	.	.	59	.	.
SMILES	HCT116 bCat-KO	Autophagy HCS	INS promoter inh	L major viab	Ins promoter up	HCT116 PTEN-null
O=C(NC(Cc1ccccc1)C(=O)O)/C(=C/c1ccco1)NC(=O)c1cccc([N+](=O)[O-])c1 (centres undefined)	/	.	/	.	.	/
Cc1[nH]c2ccc(F)cc2c1CCN(Cc1cccnc1)C(=S)Nc1ccccc1	/	.	.	100	.	/
O=[N+]([O-])c1ccc(NC(=S)NCC(c2cccnc2)N2CCOCC2)cc1 (centres undefined)	/	.	.	.	.	/
CCOc1ccc2nc(NC(=O)C3CCN(S(=O)(=O)c4cnc[nH]4)CC3)sc2c1	.	.	/	.	.	.
O=[N+]([O-])c1ccc(OCCN2CCNCC2)cc1	/	.	/	99	.	/
O=C1NC2(CCOc3ccccc32)C(=O)N1CC(=O)N(Cc1ccccc1)C1CCS(=O)(=O)C1 (centres undefined)	.	.	/	.	/	.
CCn1ccnc1CNCc1ccc(OCC(O)CN(C)Cc2ccccc2)cc1 (centres undefined)	/	.	/	.	.	/

Bioassay records from PubChem BioAssay.
